# About 79,000 compounds went through this panel and 15% of them were active in at least one assay; those are over-represented in the sample as a whole. Values without a mark were called inactive. Calls of active or inactive are those of the source. Cut-off read from the data, not from the text of the source: active = growth inhibition above about 70%; inactive = the rest.
# How the values were obtained:
# [1] = NCI Yeast Anticancer Drug Screen. Data for the rad50 strain (AID 155);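 note: 0% = growth of vehicle-only cultures of the same strain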; details: S. cerevisiae rad50 strain growth inhibition, active compounds read high
# How it was run: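 Readout: growth inhibition relative to vehicle-treated cultures. Compound exposure was carried out in a genetically defined yeast strain deficient in DNA damage repair.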
# [2] = NCI Yeast Anticancer Drug Screen. Data for the mec2-1 strain (AID 157); details: S. cerevisiae mec2-1 strain, active compounds read high
# How it was run: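 Strain: mec2-1 (DNA repair/cell cycle alteration). Compound exposure, then growth measured; inhibition expressed relative to vehicle.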
# [3] = NCI Yeast Anticancer Drug Screen. Data for the sgs1 mgt1 strain (AID 161);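 note: 0% = growth of cultures given vehicle only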; details: S. cerevisiae sgs1 mgt1 strain, active compounds read high
# How it was run: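 Test agents were incubated with a DNA-repair-mutant yeast strain. Growth was then read and compared against vehicle-treated controls.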
# [4] = NCI Yeast Anticancer Drug Screen. Data for the cln2 rad14 strain (AID 165);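 note: 0% = growth equal to vehicle treated cultures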; details: S. cerevisiae cln2 rad14 strain, active compounds read high
# How it was run: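 Compounds are applied to the cln2 rad14 yeast strain, and growth is then compared with that of vehicle-treated cultures to give inhibition.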
# [5] = NCI Yeast Anticancer Drug Screen. Data for the bub3 strain (AID 167); details: S. cerevisiae bub3 mutant strain, active compounds read high
# How it was run: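 Readout: yeast growth inhibition, expressed relative to vehicle-only wells. The test organism is a mutant strain from a panel with lesions in DNA repair or checkpoint genes.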
# [6] = NCI Yeast Anticancer Drug Screen. Data for the mlh1 rad18 strain (AID 175); details: S. cerevisiae mlh1 rad18 strain growth inhibition, active compounds read high
# How it was run: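 Read-out is yeast growth inhibition, calculated against vehicle-only controls. The compound was applied to a strain engineered with DNA damage repair alterations.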
# [7] = at 5.0 µM (retest, dose inferred, filed as 0.5)
# [8] = at 50.0 µM (retest, dose inferred, filed as 5.0)
Compound,"growth inhibition [1, 7]","growth inhibition [1, 8]",growth inhibition ([1]; at 50.0 µM),"growth inhibition [2, 7]","growth inhibition [2, 8]",growth inhibition ([2]; at 50.0 µM),"growth inhibition [3, 7]","growth inhibition [3, 8]",growth inhibition ([3]; at 50.0 µM),"growth inhibition [4, 7]","growth inhibition [4, 8]",growth inhibition ([4]; at 50.0 µM),"growth inhibition [5, 7]","growth inhibition [5, 8]",growth inhibition ([5]; at 50.0 µM),"growth inhibition [6, 7]","growth inhibition [6, 8]",growth inhibition ([6]; at 50.0 µM)
Cc1cc(O)c(C)c(C)c1N=Nc1ccccc1,-157%,-58%,56.4%,-52%,-51%,6.3%,-68%,-38%,58.5%,-63%,-81%,16.8%,-70%,-47%,63.8%,-124%,-119%,87.5% (active)
Cc1c(C(C)(C)C)cc(C(C)(C)C)c(O)c1CN(C)Cc1c(C)c(C(C)(C)C)cc(C(C)(C)C)c1O,-3%,8%,99.5% (active),-8%,3%,99.3% (active),3%,33%,99.6% (active),-6%,-3%,99.5% (active),-3%,13%,99.4% (active),4%,17%,99.5% (active)
NCCCNCc1c2ccccc2c(CNCCCN)c2ccccc12,6%,6%,10.7%,-7%,-7%,43.4%,1%,1%,58.9%,24%,24%,56.1%,15%,15%,33.8%,4%,4%,74.5% (active)
CS(=O)(=O)Nc1ccc(Nc2c3ccccc3nc3ccccc23)cc1,13%,25%,91.8% (active),-7%,-11%,25.6%,6%,20%,14.3%,-14%,-3%,18.9%,10%,-2%,37.9%,1%,13%,35.1%
COc1ccc(C2c3cc4c(cc3OC(NCCO)C2C)OCO4)cc1 (stereo not given),-3%,88% (active),89% (active),-43%,86% (active),92.5% (active),-50%,82% (active),90.3% (active),5%,78% (active),92% (active),-24%,95% (active),91.2% (active),-18%,91% (active),88.2% (active)
O=c1ccc2nc3ccccc3ccc-2c1,-159%,-139%,23%,-53%,-55%,15.2%,-61%,-64%,18.3%,-46%,-58%,20.6%,-63%,-79%,62%,-117%,-110%,62.5%
Cc1ccc(C(CN)(CCBr)c2ccc(C)cc2)cc1,63%,99% (active),99.5% (active),50%,98% (active),99.5% (active),59%,99% (active),99.7% (active),19%,90% (active),99.4% (active),36%,91% (active),99% (active),92% (active),98% (active),99.5% (active)
BrC(Br)=C1C(=C(Br)Br)C(Br)C1Br (stereo not given),31%,69%,61.6%,-10%,59%,77.4% (active),72% (active),94% (active),83.8% (active),19%,53%,55%,18%,66%,73% (active),40%,71% (active),71.6% (active)
CCSc1nc2ccc(N3C(=O)C=CC3=O)cc2s1,88% (active),100% (active),99.7% (active),93% (active),100% (active),99.6% (active),96% (active),100% (active),99.5% (active),34%,99% (active),99.3% (active),93% (active),99% (active),99.6% (active),98% (active),99% (active),99.3% (active)
C=C(c1ccc2nc(NC(=O)OC)[nH]c2c1)c1cccs1,-4%,47%,61.3%,-7%,88% (active),93.2% (active),-4%,72% (active),91.8% (active),-9%,18%,41.1%,-3%,84% (active),90.5% (active),-9%,92% (active),95% (active)

# From PubChem BioAssay (NCI)
